# IL1B secr inh: blocks inflammasome-driven IL-1 beta release; THP-1 LPS/ATP IL-1B secretion, AlphaLISA, 16 h; stronger effect = lower value; activity change, % at 57.5 µM; 360,000 compounds, 4.7% hits; AID 743279; in the data active = activity change below about -50%; inconclusive = mostly about -30% to -49%
#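 THP-1 cells pretreated 1 hr with compounds (up to 57.5 uM final), then stimulated with LPS (250 ng/mL final) plus ATP (1.25 mM final); secreted IL-1B measured by AlphaLISA after 16 hr, decreased signal indicating inhibition.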
# HT1080-NT tox: kills 2HG-producing HT-1080-NT fibrosarcoma cells | HT-1080-NT fibrosarcoma viability, CellTiter-Glo ATP luminescence, 48 h | Potency, µM (series often up to 46.1 µM), without a hit: at the highest dose activity, negative = less viability, hits mostly cytotoxic | 360,000 compounds, 1.6% hits | AID 686970;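 note: NT is the 2HG producing partner of a matched IDH1 knockdown line; potency is the fitted concentration of half-maximal effect; 0% = DMSO-treated cells and -100% = media-only wells without cells; nearly all actives have a fitted effect of over 55% in size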
#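 Toxicity toward the 2HG-producing NT line was scored as %Activity, normalised to DMSO and no-cell wells, from CellTiter-Glo luminescence after 48 hours' treatment.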
# HT1080 IDH1KD tx: toxicity to HT-1080 IDH1 knockdown cells (counter line). Potency, µM (titrated, usually from 46.1 µM), for inactives: top-dose activity, negative = toxicity, hits mostly cytotoxic. 360,000 compounds, 2% hits. HT-1080 IDH1 knockdown viability, ATP luminescence, 48 h. AID 686971;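 note: potency is the fitted concentration of half-maximal effect; 0% = DMSO wells and -100% = cell-free medium wells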
#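 CellTiter-Glo luminescence after 48 h compound exposure at 37 degrees C of IDH1-knockdown HT-1080 cells in 5% FBS RPMI. %Activity scaled between DMSO wells and cell-free media wells, with curves fitted and assigned curve classes.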
# TDP1 cell CPT: DT40-hTDP1 cell growth loss with CPT; chicken DT40 Tdp1-/-;hTDP1 cells + 20 nM CPT, ATP luminescence, 48 h; Potency, µM (top dose mostly 46.2 µM), without a hit: at the highest dose activity change, negative = growth inhibition, actives largely listed as inhibitors; 420,000 compounds, 12% hits; note: potency is the fitted concentration of half-maximal effect; nearly all actives have a fitted effect of over 55% in size
#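 Chicken DT40 Tdp1-/- cells complemented with human TDP1, 400 cells/well, exposed to compounds plus 20 nM camptothecin for at least 48 h at 37 C; viability read as ATP content by CellTiter-Glo luminescence.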
# DT40 TDP1 no CPT: qHTS for Inhibitors of human tyrosyl-DNA phosphodiesterase 1 (TDP1): qHTS in cells in absence of CPT; DT40 Tdp1-/- hTDP1 cells, no CPT, ATP luminescence, 48 h; 420,000 compounds, 15% hits; Potency, µM (doses to about 46.2 µM), for the others: at the highest dose activity change, negative = growth inhibition, actives largely listed as inhibitors; note: potency is the fitted concentration of half-maximal effect; nearly all actives have a fitted effect of over 55% in size
#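 Growth kinetics read by CellTiter-Glo luminescence after ≥48 hr at 37 °C. Cells: DT40 Tdp1-/- stably carrying human TDP1, 400 per well, compound exposure in the absence of CPT (DMSO vehicle).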
# Starred values were filed as active, the others as inactive; ? = inconclusive; · = no result given; [ ] = dose if it differs, or a comment. An excerpt weighted towards active compounds, which were near 19% of everything screened. Unless noted, calls come from the whole dose curve; as a rule, active = well fitted curve in the direction sought with a large enough effect; inconclusive = small, poorly fitted or top-dose-only effect, or another doubt; inactive = no such curve, though single readings can be large; an effect the other way counts as inactive or inconclusive. Unless noted, % is set by controls: 0 for no effect and ±100 for the full control effect.
SMILES,IL1B secr inh,HT1080-NT tox,HT1080 IDH1KD tx,TDP1 cell CPT,DT40 TDP1 no CPT
CC(NC(=O)c1ccco1)c1nnc2n1CCN(Cc1ccc(N(C)C)cc1)CC2 (stereo not drawn),·,·,·,-3%,-14%
Cc1cc(Nc2ccc(Cl)cc2)nc(N)n1,22,0%,2%,?,?
Cc1cccc(CNCCn2cc(C(=O)Nc3ccccc3)nn2)c1,·,·,·,-19%,-11%
CC(=O)N1CCc2cc(S(=O)(=O)NC(Cc3ccccc3)C(=O)O)ccc21 (stereo not drawn),-6,5%,8%,-10%,2%
COc1cccc(/C=N/Nc2nc(N3CCCC3)nc(N3CCCC3)n2)c1O,-100*,-4%,11%[9.24 µM],?,21µM*
CCOC(=O)C[N+](C)(C)CCOC1CC2CCC1(C)C2(C)C (stereo not drawn),-5,0%,0%,16µM*,7.3µM*
COCCN(CCOC)c1nc(-c2ccc([N+](=O)[O-])cc2)nc2ccccc12,9,3%,4%,0.58µM*,6.5µM*
COC(=O)[C@@]1(Cc2ccc(F)cc2)[C@H]2c3cc(C(=O)N(C)C)n(CCN4CCOCC4)c3C[C@H]2CN1C(=O)c1ccccc1,10,1%,-15%,?,?
COc1ccc(-n2c(=O)c3c4c(sc3n(Cc3cc(C)ccc3C)c2=O)CN(C(C)=O)CC4)c(OC)c1,·,·,·,?,23µM*
COc1ccc(-c2cc3nc(C)c(CCC(=O)N4CCN(c5ccc(F)cc5)CC4)c(C)n3n2)c(OC)c1,·,·,·,23µM*,16µM*
CCN(Cc1ccccc1)C(=O)Cn1c(=O)n(-c2ccc(Cl)cc2)c(=O)c2c(C)c(C)sc21,·,·,·,3.7µM*,18µM*
CSc1nnc(-c2ccccc2)c(-c2ccccc2)n1,20,9%,5%,-20%,-10%
Cc1ccc(S(=O)(=O)NC2(C(F)(F)F)NC(=O)N(Cc3ccccc3)C2=O)cc1 (stereo not drawn),-1,-1%,12%,6%,0%
CC1CCN(c2ccc(NC(=O)C3CCCN3S(=O)(=O)c3ccc(F)cc3)cc2)CC1 (stereo not drawn),?,-2%[9.24 µM],-2%,18µM*,4.1µM*
CCOc1ccc(NS(=O)(=O)c2cc(OCC(N)=O)c(C)cc2Cl)cc1,17,-3%,-4%,-26%,-24%
CCN1CCOC(=O)C1CC(=O)Nc1ccc(Br)cc1 (stereo not drawn),·,·,·,23µM*,?
COc1ccc(-c2csc(NC(=O)C3=NN(c4ccccc4)C(=O)CC3)n2)cc1,-24,-2%,-16%,15µM*,16µM*
C[C@H](CO)NC(=O)c1[nH]cnc1C(=O)Nc1ccc(CNC(=O)OC(C)(C)C)cc1,-17,0%,1%,-17%,?
Cc1ccc(S(=O)(=O)N2CCN(c3cc(-c4cccs4)nc4ccccc34)CC2)cc1,·,·,·,-2%,-1%
O=C(/C=C/c1c(Cl)nc2ccccn12)N1CCN(c2ccccc2F)CC1,-21,16%,-3%,-19%,23µM*
CCC1(C2CCN(Cc3cc4ccccc4o3)CC2)NC(=O)N(CC2COc3ccccc3O2)C1=O (stereo not drawn),·,·,·,?,21µM*
Oc1c(Br)cc(CNC2CCCCC2)cc1Br,11,1%,-14%,-11%,-25%
NCCc1nc2cccnc2n1-c1ccccc1,·,·,·,-16%,-5%
CCOc1ccccc1NC(=O)c1cn(C2CCCC2)c(=O)c2c1c1ccccc1n2C,·,·,·,13µM*,9.2µM*
Cc1cc2nc3c(=O)[nH]c(=S)[nH]c3nc2cc1NC(=O)C(F)(F)F,-15,-20%,-19%,?,?
